Test results: PubChem BioAssay (EPA / NIEHS)
Inconclusive results are not listed. The source made the active and inactive calls. Rule for the calls, unless noted: active = hit-call score of the fitted dose curve at least 0.9, where 1 is the maximum; inactive = score below 0.9.

How the values were obtained:
[1] = CEETOX_H295R_11DCORT: CeeTox H295R High-throughput Steroidogenesis Assay for 11-Deoxycortisol (11DCORT) (AID 2283432); conditions: actives raise or lower the signal
Procedure, shortened: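 Human adrenal H295R cells were prestimulated with 10 uM forskolin for 48 h, then exposed to test chemical (0.1% DMSO final) for 48 h. Medium 11-deoxycortisol was quantified by MTBE extraction and HPLC-MS/MS; bidirectional fitting relative to DMSO.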

[2] = CEETOX_H295R_OHPREG: CeeTox H295R High-throughput Steroidogenesis Assay for OH-Pregnenolone (OHPREG) (AID 2283434); conditions: actives raise or lower the signal
Procedure, shortened: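 Human adrenal H295R cells were prestimulated 48 h with 10 uM forskolin, then exposed 48 h to chemical in 0.1% DMSO. Medium 17alpha-hydroxypregnenolone was quantified by HPLC-MS/MS after MTBE extraction; bidirectional fitting versus DMSO baseline.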

[3] = CEETOX_H295R_OHPROG: CeeTox H295R High-throughput Steroidogenesis Assay for OH-Progesterone (OHPROG) (AID 2283435); conditions: actives raise or lower the signal
Procedure, shortened: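 H295R adrenal cells prestimulated 48 h with 10 uM forskolin, then exposed 48 h to chemical (0.1% DMSO final). 17alpha-hydroxyprogesterone in medium quantified by HPLC-MS/MS; bidirectional fit versus DMSO, with MTT viability measured in the same wells.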

[4] = CEETOX_H295R_ANDR: CeeTox H295R High-throughput Steroidogenesis Assay for Androstenedione (ANDR) (AID 2283436); conditions: actives raise or lower the signal
Procedure, shortened: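 H295R human adrenal cells (passages ≤10) were exposed to test chemicals for 48 h; androstenedione in medium was MTBE-extracted and quantified by HPLC-MS/MS against a 7-point standard curve. Bidirectional fitting used DMSO as baseline.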

[5] = target: Estrogen receptor beta (Homo sapiens) (UniProt Q92731); test: OT_ER_ERbERb_1440: Odyssey Thera (OT) 24-hour HEK293T Protein-Complementation Assay for Estrogen Receptor-beta/-beta Homodimer (AID 2283380; active = hit-call score of the fitted dose curve at least 0.9, where 1 is the maximum;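 note: fluorescence gain from ER beta LBD homodimer complementation read by laser scanning cytometry; scored as signal increase over DMSO baseline for both agonists and antagonists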)
Estrogen receptor beta (Homo sapiens), sequence (Q92731 whole entry, looked up, the tested form may be a part): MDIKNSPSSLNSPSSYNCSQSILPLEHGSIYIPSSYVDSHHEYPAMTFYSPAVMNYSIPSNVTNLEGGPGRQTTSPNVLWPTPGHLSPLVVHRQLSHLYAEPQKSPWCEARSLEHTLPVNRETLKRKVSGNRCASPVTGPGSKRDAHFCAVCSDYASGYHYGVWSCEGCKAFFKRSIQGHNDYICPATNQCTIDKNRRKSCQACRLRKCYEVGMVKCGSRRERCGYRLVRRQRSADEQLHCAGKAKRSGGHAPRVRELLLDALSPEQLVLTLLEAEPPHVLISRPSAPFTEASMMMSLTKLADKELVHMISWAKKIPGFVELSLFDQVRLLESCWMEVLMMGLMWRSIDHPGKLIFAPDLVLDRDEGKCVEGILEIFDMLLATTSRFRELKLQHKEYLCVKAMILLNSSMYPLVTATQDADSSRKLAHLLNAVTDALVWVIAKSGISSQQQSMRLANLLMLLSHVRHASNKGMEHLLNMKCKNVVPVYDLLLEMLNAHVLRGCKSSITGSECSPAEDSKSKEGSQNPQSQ
Procedure, shortened: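 HEK293T cells stably expressing human ER-beta LBD (aa 310-547) PCA homodimer pair, dosed 24 h; formaldehyde-fixed, Draq5-stained. Readout: increase in nuclear (agonist) or nuclear plus cytoplasmic (antagonist) fluorescence intensity versus DMSO, gain-of-signal fitting.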

[6] = target: Estrogen receptor (Homo sapiens) (UniProt P03372); test: OT_ERa_GFPERaERE_0480: Odyssey Thera (OT) 8-hour HeLa Transcription Induction Assay for Estrogen Receptor (AID 2283381)
Estrogen receptor (Homo sapiens), sequence (P03372 whole entry, looked up): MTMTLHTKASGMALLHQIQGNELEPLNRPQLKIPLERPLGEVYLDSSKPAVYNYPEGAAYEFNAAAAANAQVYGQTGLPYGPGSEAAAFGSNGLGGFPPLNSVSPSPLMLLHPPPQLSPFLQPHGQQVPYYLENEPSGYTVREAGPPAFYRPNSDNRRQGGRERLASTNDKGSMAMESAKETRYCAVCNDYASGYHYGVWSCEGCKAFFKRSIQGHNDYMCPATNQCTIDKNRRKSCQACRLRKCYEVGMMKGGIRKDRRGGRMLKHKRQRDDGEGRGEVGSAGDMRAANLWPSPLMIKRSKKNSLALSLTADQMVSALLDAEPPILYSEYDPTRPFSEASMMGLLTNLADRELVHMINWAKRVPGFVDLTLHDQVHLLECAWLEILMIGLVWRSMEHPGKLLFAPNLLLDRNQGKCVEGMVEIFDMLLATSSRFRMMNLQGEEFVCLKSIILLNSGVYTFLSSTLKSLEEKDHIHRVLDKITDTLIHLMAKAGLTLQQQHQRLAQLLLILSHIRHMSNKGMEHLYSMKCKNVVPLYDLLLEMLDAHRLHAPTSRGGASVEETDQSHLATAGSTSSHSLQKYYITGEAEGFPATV
Procedure, shortened: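 HeLa cells expressing GFP reporter under estrogen response element, imaged 8 h after dosing. GFP induction quantified by high-content fluorescence microscopy image analysis; gain of signal fitted versus DMSO.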

[7] = target: Estrogen receptor (Homo sapiens) (UniProt P03372); test: OT_ERa_GFPERaERE_0120: Odyssey Thera (OT) 2-hour HeLa Transcription Induction Assay for Estrogen Receptor (AID 2283382; active = hit-call score of the fitted dose curve at least 0.9, where 1 is the maximum)
Procedure, shortened: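 HeLa cells were dosed for 2 h, then GFP reporter induction was quantified by fluorescence microscopy with high-content image analysis. Gain of signal fitted against DMSO baseline.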

[8] = target: Peroxisome proliferator-activated receptor gamma (Homo sapiens) (UniProt P37231); test: OT_PPARg_PPARgSRC1_0480: Odyssey Thera (OT) 8-hour Protein-Complementation Assay for Peroxisome Proliferator-activated Receptor Gamma / SRC-1 Co-activator (AID 2283387; active = hit-call score of the fitted dose curve at least 0.9, where 1 is the maximum)
Peroxisome proliferator-activated receptor gamma (Homo sapiens), sequence (P37231 whole entry, looked up, the tested form may be a part): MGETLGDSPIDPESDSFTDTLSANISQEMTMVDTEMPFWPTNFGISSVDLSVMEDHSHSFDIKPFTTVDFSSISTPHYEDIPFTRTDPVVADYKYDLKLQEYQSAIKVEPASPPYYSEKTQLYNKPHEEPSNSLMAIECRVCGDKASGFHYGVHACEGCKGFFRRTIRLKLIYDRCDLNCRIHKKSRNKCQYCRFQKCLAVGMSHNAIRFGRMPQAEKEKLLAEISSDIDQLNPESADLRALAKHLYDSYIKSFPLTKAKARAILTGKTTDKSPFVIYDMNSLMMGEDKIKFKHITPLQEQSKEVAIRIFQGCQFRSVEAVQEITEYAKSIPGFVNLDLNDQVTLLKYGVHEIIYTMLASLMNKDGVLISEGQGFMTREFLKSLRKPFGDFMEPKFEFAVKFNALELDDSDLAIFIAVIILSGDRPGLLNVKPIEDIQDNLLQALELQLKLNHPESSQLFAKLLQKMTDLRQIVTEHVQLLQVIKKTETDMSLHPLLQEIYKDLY
Procedure, shortened: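 Protein-fragment complementation of split Venus YFP reports PPARg/SRC-1 interaction in HEK293T (transfected 48 h before treatment), exposed 8 h. Readout: N/C fluorescence ratio at 488 nm from imaging, Draq5 for segmentation, positive fit relative to DMSO.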

[9] = target: Peroxisome proliferator-activated receptor gamma (Homo sapiens) (UniProt P37231); test: OT_PPARg_PPARgSRC1_1440: Odyssey Thera (OT) 24-hour Protein-Complementation Assay for Peroxisome Proliferator-activated Receptor Gamma/ SRC-1 Co-activator (AID 2283388; active = hit-call score of the fitted dose curve at least 0.9, where 1 is the maximum)
Procedure, shortened: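 HEK293T cells transiently transfected with PPARg and SRC-1 fused via (Gly4Ser)2 linker to split Venus YFP fragments (IFP1/IFP2) were dosed 24 h; fixed, Draq5-stained, imaged at 488/635 nm; nuclear/cytoplasmic fluorescence ratio scored versus DMSO baseline, gain-of-signal.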

Measured: outcome

OCCCO
inactive: [1] | [2] | [3] | [4]

COC(=O)c1cccc(C(=O)OC)c1
inactive: [5] | [6] | [7] | [8] | [9]
